# The supplement of paper PMC6555819
# System: LXRb:RXRa (NR concentration 270 nM, RXRa partner concentration 90 nM)
# Test: PBM binding z-score (relative to random genomic background probes); higher = stronger binding; sequences stand for … in GC…GCGATTGACAGCGTAGAATGAAGG
# Description: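 Protein-binding microarray (Agilent 4x180K custom design, double-stranded 60-nt probes: 5' GC cap, 34-nt variable region, 24-nt constant primer region; full probe sequence given). Purified or IVT nuclear receptor:RXRα heterodimers (3:1 NR:RXRα, mostly 270:90 nM) or homodimers were incubated for 1 h in PBS with 2% milk and no ligand, then detected with Alexa488 antibodies. Fluorescence from o1-orientation probes (~5 replicates averaged) was converted to z-scores against 500 random hg19 background probes. Variable regions are seed direct-repeat (DR0–DR5) sites, all their single-nucleotide variants and half-site ablations.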
row,Sequence,PBM binding z-score
1,CGTACAAGGTCAAAGGTCAGTGAAGAGATGACGG,6.66
2,CGAACTAGGTCATTGACAGGACAGTGGATAGTAA,1.97
3,CCAACTAGGTCAAAGGACAGTGAAAGGCGACGTA,1.91
4,CCTTACGGGTCACGAGGTCATAGCACGACGAGCG,5.05
5,CAAACTAGTTCAAGAGGTCAAAGTCCGCTTCCCG,5.37
6,CTCGAAAGGTCGTGCTCAGATGAGTATACCAAAC,3.44
7,CGAACTACGTCATCCAGGACAGTGAATACATTGA,-0.00555
8,CCTTACGGGTCACGAGGTTGTAGCACGACGAGCG,3.44
9,GGAACGAGGTCAAGTTGATAGCAGAGTTTGATGG,5.3
10,TATTCAGGGTCAAAGGCCAGAGTACGAATGTCGA,5.77
11,ATATGTAGGTTATCGGGTCATACAGTTTGCGCAT,3
12,CCTACTGGGCCACTAAAGGTCATTGATTCAGTGA,5.49
13,AGTCAAAGTTCAGGACGACGTAACGTAAAGCACG,1.67
14,CAAACCAGGTCAAGAGGTCAAAGTCCGCTTCCCG,5.73
15,CGAACTAGGTCAAGGCCAGTGAATCTCCGCACGC,1.44
16,TAGCCTAGGTCATTCAGGGGCCACTATAGAAAGC,3.38
17,GGAACGAGGGCATTCGAGTTCATAGCATGGCGAT,3.44
18,AGAATGAGGTCATTAAGATCAGGGAATTGCGGTC,4.71
19,CGTCAAAGTCCAAGGTAACGTAACAGAAAGCAGC,-0.011
20,GCATATAGGTAATACAAGGTCAAAGTCCGATTGT,5.63

row,Sequence,PBM binding z-score
1,AGAATGAGGTTAAACGTAGATCAGGGAAGAAAGT,2.42
2,ACTTAAGGGTCAACGAGGTTATAGCACGCGTATA,5.33
3,TCTAGTTGGTCACGGAGGTCACAAACGACGGGTA,3.15
4,CGTTCAAGGTCAAAGGTCAGTGAAGAGATGACGG,6.76
5,ATCGAAAGGTCGAAGGTGAGCATACCCACCCGAA,2.79
6,TAGCCTAGGTCATTCAGGGGCAAGTATAGAAAGC,4.97
7,CCTACTGGGCCACGAAAGGCCATTGATTCAGTGA,-0.37
8,CGTCCAAGGTCAGCGGGTCAGTGAAAGCGACGTG,3.11
9,CCGAGAAGGTTACGAGGGGGCATTCAGTGCGAAT,7.2
10,CCGACTGGGGCAAGGTCACCATAACGCACAGCCA,2.81
11,GATACAGGGTCAGCTACAGGCCAGAGTATGGAAA,2.51
12,GCTTACGGGTCCAAGGTTATAGCATGAATAGAAT,0.855
13,ATATGTAGGTTAGCTGGGGTCATTCACACTAGGC,5.1
14,ATATGTAGGTTAGCTGAGGTCATTCAGACTAGGC,4.72
15,ATTTGTAGGTTACATCCGGGTCATTCAGGCTATG,3.54
16,ATCTCTAGGTTAAGATAGTTCAGTGAATGCAAAT,3.33
17,CGTCCAAAGTCAAAGGTCAGTGAAGAGATGACGG,3.44
18,ATCGAAAGGTCCAAGGTGAGTATACCCACCCGAA,0.126
19,AGAACGAGGTCACGCTGAGTTGATAGCAGAGTAG,5.24
20,TATCAAAGTTCAAAGGTAACGTAAGTATCCACAC,4.98
